Screening data (PubChem)
Gal4-VP16 FLuc = inhibits Gal4-VP16 luciferase reporter, ROR gamma counter-screen; Drosophila S2 Gal4-VP16 UAS-luciferase, luminescence, 20 h; Potency, µM (top dose mostly 53.6 µM), most hits filed as inhibitors; 3.5% of 310,000 active;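 also: Gal4-VP16 expression switched on by copper sulfate through the metallothionein promoter; nearly all actives have a fitted effect of over 50% in size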
KinaseGlo FLuc = Kinase-Glo luciferase inhibition (counter-screen) | Kinase-Glo luciferase, ATP luminescence, 8 min | 0.28% of 200,000 active | Q27757 | Potency, µM (series often up to 38.3 µM), most hits filed as inhibitors; also: nearly all actives have a fitted effect of over 60% in size
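Recombinant Kinase-Glo luciferase, 10 uM ATP (linear range), luciferin; imidazole pH 7.2 / KCl / MgCl2 / Tween / BSA buffer; 8 min RT; luminescence.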
RORg inh = inhibitors of mouse ROR gamma transcriptional activity | P51450 | Drosophila S2 Gal4-RORgamma UAS-luciferase reporter, 20 h | Potency, µM (titrated, usually from 53.6 µM), actives largely listed as inhibitors | 5.4% of 310,000 active; also: nearly all actives have a fitted effect of over 60% in size
Target sequence (P51450 whole entry, looked up, the tested form may be a part): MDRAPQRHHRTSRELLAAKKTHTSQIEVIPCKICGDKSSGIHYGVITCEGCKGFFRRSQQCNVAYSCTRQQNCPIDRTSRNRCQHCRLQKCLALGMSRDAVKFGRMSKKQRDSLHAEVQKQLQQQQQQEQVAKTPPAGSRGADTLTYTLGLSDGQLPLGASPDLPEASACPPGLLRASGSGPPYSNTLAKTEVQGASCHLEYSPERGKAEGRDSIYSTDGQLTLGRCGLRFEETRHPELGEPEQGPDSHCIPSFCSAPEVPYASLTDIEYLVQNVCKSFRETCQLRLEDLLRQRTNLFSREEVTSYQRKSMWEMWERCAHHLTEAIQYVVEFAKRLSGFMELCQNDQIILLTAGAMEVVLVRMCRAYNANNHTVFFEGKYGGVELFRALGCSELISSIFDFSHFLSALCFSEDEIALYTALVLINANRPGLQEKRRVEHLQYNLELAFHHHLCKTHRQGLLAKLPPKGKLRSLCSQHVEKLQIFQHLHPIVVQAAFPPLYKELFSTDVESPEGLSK
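Using a luciferase readout, inhibitors were identified by reduced reporter activity in Drosophila cells coexpressing a copper-inducible Gal4–ROR gamma fusion and UAS-driven Photinus luciferase, incubated 20 hr after 700 uM copper sulfate.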
Of the large screens only hits and unclear results are named; the others gave an inactive call. Sampled rows, rich in hits. Any-hit rate of the full collection: about 6.4%. Calls follow the shape of the dose curve; as a rule, active = well fitted curve in the direction sought with a large enough effect; inconclusive = small, poorly fitted or top-dose-only effect, or another doubt; inactive = no such curve, though single readings can be large; an effect the other way counts as inactive or inconclusive.

COc1ccc(C(=O)NCC(=O)N2CCNC(=O)C2)cc1OC	none (no result: KinaseGlo FLuc)
CCC(C)Nc1nc(-c2cccc(OC)c2O)nc2ccccc12 (stereo unspecified)	none
O=C(N/N=C/c1ccc(O)cc1)c1[nH]c2ccc(Br)cc2c1-c1ccccc1	Gal4-VP16 FLuc inconclusive
Oc1c(N=NC(=S)Nc2ccccc2F)c2ccccc2n1Cc1ccc(Cl)cc1	RORg inh 3.98µM
O=C(/C=C/c1ccccc1)NC(NC(=S)Nc1ccc(Cl)cc1)C(Cl)(Cl)Cl (stereo unspecified)	Gal4-VP16 FLuc 10µM, RORg inh inconclusive
S=C(NCc1ccco1)N1CCC(c2nc3ccccc3o2)CC1	none
O=C(O)CCSc1ncnc2nc[nH]c12	none (no result: Gal4-VP16 FLuc, RORg inh)
CC1CC(C)CN(C(=S)Nc2ccc(OC(F)F)cc2)C1 (stereo unspecified)	Gal4-VP16 FLuc inconclusive, RORg inh 11.2µM
CCN1C(=O)[C@H]2[C@H]3[C@H](O)[C@H](O)C/C(=N/O[C@@H](C)c4cn([C@H](CO)Cc5ccccc5)nn4)[C@@H]3CC[C@@H]2C1=O	none (no result: KinaseGlo FLuc)
N#CCC(=O)c1sccc1-n1cccc1	none
Cc1nc2ccccc2n1CC(=O)NC1CCCCCC1	Gal4-VP16 FLuc 20µM (no result: KinaseGlo FLuc)
CCOC(=O)CSc1ccc(-c2nc3cc(C)c(C)cc3[nH]2)cn1	Gal4-VP16 FLuc inconclusive, RORg inh 17.8µM
O=c1[nH]c(/C=C2\C=Nc3ccccc32)c(O)n1Cc1ccccc1F	none
O=C(c1ccc2c(=O)n3c(nc2c1)CCCCC3)N1CCN(c2cccc(Cl)c2)CC1	none (no result: KinaseGlo FLuc)
C/C(Cn1cnc([N+](=O)[O-])n1)=N\NC(=O)c1cccnc1	none
Cc1cn(CC[C@H](N)C(=O)O)c(=O)[nH]c1=O	none (no result: Gal4-VP16 FLuc, RORg inh)
Cc1ccc(C2CC(c3cccs3)=NN2C(=O)CCl)cc1 (stereo unspecified)	Gal4-VP16 FLuc inconclusive, RORg inh 18µM (no result: KinaseGlo FLuc)
CCN(CC)S(=O)(=O)c1ccc(N2CCOCC2)c(NCC(=O)Nc2ccc(F)cc2)c1	none
COc1cc2ccccc2cc1C(=O)Nc1cc(C)ccn1	none (no result: KinaseGlo FLuc)
CCN1CCC2(CC1)N=C(c1ccc(F)cc1)C(=S)N2	RORg inh 13µM
O=C(CCN1C(=O)/C(=C/c2ccccc2F)SC1=S)NCCCn1ccnc1	none (no result: KinaseGlo FLuc)
CC(C)(C)c1ccc(OCC(O)CSc2ncn[nH]2)cc1 (stereo unspecified)	Gal4-VP16 FLuc 5.6µM, RORg inh 10µM
COc1ccccc1Nc1n[nH]c(=S)s1	RORg inh 10µM
Fc1ccc(-[n+]2nc(Nc3ccccc3)sc2-c2c3ccccc3cc3ccccc23)cc1	RORg inh 10µM (no result: KinaseGlo FLuc)
CCC(C)[C@H]1COCCS(=O)(=O)N1Cc1ccc(Cl)cc1Cl (stereo partly specified)	none (no result: KinaseGlo FLuc)
CC(=O)N(C1=C(Cl)C(=O)c2ccccc2C1=O)C1CCCCC1	Gal4-VP16 FLuc 11.2µM, RORg inh 10µM (no result: KinaseGlo FLuc)
c1ccc2nc(SCc3cn4ccccc4n3)cnc2c1	Gal4-VP16 FLuc inconclusive, RORg inh inconclusive
COc1ccc(C2c3ccc4ccccc4c3Oc3ncn(CCCO)c(=N)c32)cc1 (stereo unspecified)	RORg inh 3.98µM (no result: KinaseGlo FLuc)
O=C(N/N=C/c1cc(Br)cs1)c1c[nH]c2ccccc12	Gal4-VP16 FLuc inconclusive (no result: KinaseGlo FLuc)
COc1cc(/C=N/NC(N)=S)ccc1OC(=O)c1ccc(C)cc1	Gal4-VP16 FLuc inconclusive, RORg inh 20µM
CC(=O)N1c2ccccc2C2(O)N=C(C)SC12 (stereo unspecified)	Gal4-VP16 FLuc 4.5µM, RORg inh 7.9µM
CCc1nnc(NC(=O)CCN2C(=O)/C(=C/c3cc(OC)c(OC)c(OC)c3)SC2=S)s1	none (no result: KinaseGlo FLuc)
N#Cc1c(SCC(=O)Nc2nncs2)sc2c(O)cc(=O)[nH]c12	none (no result: KinaseGlo FLuc)
Cc1ccc(F)cc1NC(=O)CCc1c(C)nn(-c2ccc(N3CCCCC3)nn2)c1C	none (no result: KinaseGlo FLuc)
COc1nccnc1NS(=O)(=O)c1ccc(NC(=S)NC(=O)/C=C/c2ccccc2)cc1	Gal4-VP16 FLuc inconclusive
CC(C)Oc1cccc(C(=O)Nc2ncn[nH]2)c1	Gal4-VP16 FLuc inconclusive, RORg inh 15.8µM (no result: KinaseGlo FLuc)
O=C(CSc1ncn[nH]1)Nc1ccc(S(=O)(=O)Nc2ncccn2)cc1	none
COc1ccc2c(c1)C(c1ccccc1C)CC(=O)O2 (stereo unspecified)	none
Cc1cc(/C=C2\SC(=O)N(C)C2=O)c(C)n1-c1ccc(O)cc1	none (no result: KinaseGlo FLuc)
CCCOc1ccc(C(O)(CCN2CCCCC2)c2ccccc2OC)cc1 (stereo unspecified)	none (no result: KinaseGlo FLuc)
Cc1ccc(C(C)NC(=O)C2CCCC2)c(C)c1 (stereo unspecified)	none (no result: KinaseGlo FLuc)
C/C(=N/O)c1c(O)c(C)c(-c2ccccc2)n(-c2ccccc2)c1=O	Gal4-VP16 FLuc 5.6µM, RORg inh 5.6µM
CCOc1ccccc1-c1nnc(SCC(=O)NC2CC3CCC2C3)n1CC (stereo unspecified)	RORg inh inconclusive
COc1ccc(C(=O)Nc2ccccc2N2CCOCC2)cc1Br	RORg inh 17.8µM
